Source: article PMC7862700, “An all-to-all approach to the identification of sequence-specific readers for epigenetic DNA modifications on cytosine”

How the values were obtained:
Experiment in all cases: DAPPL (digital affinity profiling via proximity ligation, sequencing); 10 mM Tris-HCl pH 7.5, 50 mM NaCl, 1 mM DTT, 4% glycerol, room temperature, 30 min; GST-TFs on glutathione beads, 16-mer random dsDNA library, 0.1% formaldehyde crosslink after washing; high values mean tight binding
Conditions in all cases: protein: recombinant; tags: N-terminal GST; dsDNA, one strand shown
[1] = target: T1, FLI1 (Homo sapiens, UniProt Q01543 1-452)
T1 sequence: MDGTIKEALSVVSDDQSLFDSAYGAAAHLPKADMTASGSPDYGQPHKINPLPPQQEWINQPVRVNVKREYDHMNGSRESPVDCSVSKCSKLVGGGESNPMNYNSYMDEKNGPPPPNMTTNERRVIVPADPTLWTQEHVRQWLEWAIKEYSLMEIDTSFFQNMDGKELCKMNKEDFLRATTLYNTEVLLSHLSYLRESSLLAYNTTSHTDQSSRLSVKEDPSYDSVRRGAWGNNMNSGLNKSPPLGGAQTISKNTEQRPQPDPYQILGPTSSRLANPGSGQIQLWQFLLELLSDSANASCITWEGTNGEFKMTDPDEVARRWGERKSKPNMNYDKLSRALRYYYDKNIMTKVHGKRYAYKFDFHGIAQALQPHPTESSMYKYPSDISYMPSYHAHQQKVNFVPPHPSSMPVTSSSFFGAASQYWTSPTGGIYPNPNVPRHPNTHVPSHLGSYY
In short: (§1)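 Human transcription factors were made in yeast as GST fusions, captured on glutathione beads and barcoded with DNA. With a tag-only sample included, the pool was incubated with 200 nmole of a random double-stranded 16-mer DNA library in Tris/NaCl/DTT/glycerol buffer at room temperature for 30 min, then crosslinked with 0.1% formaldehyde after washing, ligated by proximity, amplified and sequenced. For binding signal, each hexamer's read frequency for a factor is divided by its frequency for the tag-only sample.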

[2] = target: T2, ELK1 (Homo sapiens, UniProt P19419 1-428)
T2 sequence: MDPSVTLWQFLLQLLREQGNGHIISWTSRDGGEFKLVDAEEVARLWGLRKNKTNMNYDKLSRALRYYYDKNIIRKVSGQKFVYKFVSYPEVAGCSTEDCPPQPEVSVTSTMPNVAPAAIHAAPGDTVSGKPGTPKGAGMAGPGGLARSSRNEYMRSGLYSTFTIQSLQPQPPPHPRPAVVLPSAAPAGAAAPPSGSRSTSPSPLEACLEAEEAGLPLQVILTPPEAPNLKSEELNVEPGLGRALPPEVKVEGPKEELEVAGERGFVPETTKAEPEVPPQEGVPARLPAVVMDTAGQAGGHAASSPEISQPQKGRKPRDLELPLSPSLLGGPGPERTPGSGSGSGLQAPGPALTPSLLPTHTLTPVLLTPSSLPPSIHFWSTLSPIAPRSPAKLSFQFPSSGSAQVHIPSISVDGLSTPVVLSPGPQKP
In short: as §1

[3] = target: T3, GABPA (Homo sapiens, UniProt Q06546 1-454)
T3 sequence: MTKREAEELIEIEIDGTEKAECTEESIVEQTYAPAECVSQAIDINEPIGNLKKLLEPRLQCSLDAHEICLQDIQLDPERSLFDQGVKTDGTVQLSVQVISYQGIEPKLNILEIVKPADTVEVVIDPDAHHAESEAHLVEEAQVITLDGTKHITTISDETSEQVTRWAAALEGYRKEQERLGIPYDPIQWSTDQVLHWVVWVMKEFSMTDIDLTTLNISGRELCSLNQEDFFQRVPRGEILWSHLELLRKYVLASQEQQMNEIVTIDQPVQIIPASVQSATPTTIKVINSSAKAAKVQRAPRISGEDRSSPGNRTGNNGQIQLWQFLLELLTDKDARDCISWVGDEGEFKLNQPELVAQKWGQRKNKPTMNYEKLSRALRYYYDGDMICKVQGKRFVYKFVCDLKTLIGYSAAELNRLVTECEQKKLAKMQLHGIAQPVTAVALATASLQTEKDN
In short: as §1

[4] = target: T4, ERG (Homo sapiens, UniProt P11308 1-479)
T4 sequence: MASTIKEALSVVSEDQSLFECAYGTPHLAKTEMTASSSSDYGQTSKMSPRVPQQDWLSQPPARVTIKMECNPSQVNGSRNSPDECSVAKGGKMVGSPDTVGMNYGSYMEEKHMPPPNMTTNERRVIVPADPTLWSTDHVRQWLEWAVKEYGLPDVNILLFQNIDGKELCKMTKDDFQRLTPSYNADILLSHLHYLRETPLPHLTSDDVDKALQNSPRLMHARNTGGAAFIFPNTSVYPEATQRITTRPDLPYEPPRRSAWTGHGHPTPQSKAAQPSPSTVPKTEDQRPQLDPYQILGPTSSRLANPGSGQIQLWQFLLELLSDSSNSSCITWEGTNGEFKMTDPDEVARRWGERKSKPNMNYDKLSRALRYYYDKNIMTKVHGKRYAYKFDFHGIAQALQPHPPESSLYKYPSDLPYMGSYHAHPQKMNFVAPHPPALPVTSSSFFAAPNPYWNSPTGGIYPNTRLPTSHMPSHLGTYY
In short: as §1

[5] = target: ELF1 (Homo sapiens, UniProt P32519 1-619)
In short: as §1

[6] = target: T5, EHF (Homo sapiens, UniProt Q9NZC4 1-300)
T5 sequence: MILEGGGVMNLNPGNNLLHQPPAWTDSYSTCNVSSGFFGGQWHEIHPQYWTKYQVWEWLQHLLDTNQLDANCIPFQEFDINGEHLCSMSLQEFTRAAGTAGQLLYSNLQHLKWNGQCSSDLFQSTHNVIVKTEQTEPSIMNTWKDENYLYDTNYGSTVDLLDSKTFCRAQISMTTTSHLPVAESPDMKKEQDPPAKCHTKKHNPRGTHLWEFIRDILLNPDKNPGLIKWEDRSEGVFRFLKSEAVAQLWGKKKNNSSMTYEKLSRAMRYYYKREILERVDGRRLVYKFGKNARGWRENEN
In short: as §1

[7] = target: SPI1 (Homo sapiens, UniProt P17947 1-270)
In short: as §1

[8] = target: SPIB (Homo sapiens, UniProt Q01892 1-262)
In short: as §1

[9] = target: T6, ELK3 (Homo sapiens, UniProt P41970 1-407)
T6 sequence: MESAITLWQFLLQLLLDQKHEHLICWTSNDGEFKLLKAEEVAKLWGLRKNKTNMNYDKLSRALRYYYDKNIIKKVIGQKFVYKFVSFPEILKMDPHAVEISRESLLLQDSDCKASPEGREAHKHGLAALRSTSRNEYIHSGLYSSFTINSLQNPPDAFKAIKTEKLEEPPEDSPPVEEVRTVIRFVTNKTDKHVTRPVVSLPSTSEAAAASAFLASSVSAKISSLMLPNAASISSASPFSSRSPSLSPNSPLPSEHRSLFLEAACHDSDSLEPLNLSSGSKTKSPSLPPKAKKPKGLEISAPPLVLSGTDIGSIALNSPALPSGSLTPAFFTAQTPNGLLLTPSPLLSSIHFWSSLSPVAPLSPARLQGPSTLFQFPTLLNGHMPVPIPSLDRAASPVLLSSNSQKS
In short: as §1

Sequence of SPIB (Q01892 whole entry): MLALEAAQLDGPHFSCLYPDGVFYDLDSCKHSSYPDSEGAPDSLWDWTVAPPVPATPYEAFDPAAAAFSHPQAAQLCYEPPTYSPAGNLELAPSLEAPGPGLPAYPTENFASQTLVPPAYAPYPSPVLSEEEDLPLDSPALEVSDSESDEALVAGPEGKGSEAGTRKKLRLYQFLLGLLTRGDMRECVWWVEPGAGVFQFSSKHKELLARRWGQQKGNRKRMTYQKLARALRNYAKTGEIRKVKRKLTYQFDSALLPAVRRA
Sequence of ELF1 (P32519 whole entry): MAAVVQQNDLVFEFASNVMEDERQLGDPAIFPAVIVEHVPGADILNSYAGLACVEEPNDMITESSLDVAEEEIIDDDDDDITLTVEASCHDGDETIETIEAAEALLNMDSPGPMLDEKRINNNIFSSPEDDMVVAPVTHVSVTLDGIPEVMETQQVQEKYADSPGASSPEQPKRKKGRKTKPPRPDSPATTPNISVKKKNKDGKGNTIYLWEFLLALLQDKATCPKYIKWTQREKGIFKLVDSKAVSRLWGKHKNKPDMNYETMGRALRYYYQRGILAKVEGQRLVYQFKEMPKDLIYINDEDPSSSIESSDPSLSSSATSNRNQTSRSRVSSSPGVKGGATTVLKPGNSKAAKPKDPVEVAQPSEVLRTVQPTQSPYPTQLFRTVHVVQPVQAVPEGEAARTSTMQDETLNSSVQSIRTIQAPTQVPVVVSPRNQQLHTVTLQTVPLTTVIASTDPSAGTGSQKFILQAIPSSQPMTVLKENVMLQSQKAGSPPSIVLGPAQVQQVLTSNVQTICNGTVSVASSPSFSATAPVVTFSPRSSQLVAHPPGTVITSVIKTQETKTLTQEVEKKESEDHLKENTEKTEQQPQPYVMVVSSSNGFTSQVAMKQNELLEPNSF

For ATAACC, the binding signal [1] was 1.21 fold enrichment (6-mer frequency, TF over GST control), the binding signal [2] was 1.27 fold enrichment (6-mer frequency, TF over GST control) and the binding signal [3] was 1.22 fold enrichment (6-mer frequency, TF over GST control). For the same sequence, the binding signal [4] was 1.13 fold enrichment (6-mer frequency, TF over GST control), the binding signal [5] was 1.23 fold enrichment (6-mer frequency, TF over GST control) and the binding signal [6] was 1.15 fold enrichment (6-mer frequency, TF over GST control). For the same sequence, the binding signal [7] was 1.06 fold enrichment (6-mer frequency, TF over GST control), the binding signal [8] was 1.25 fold enrichment (6-mer frequency, TF over GST control) and the binding signal [9] was 1.37 fold enrichment (6-mer frequency, TF over GST control).
